Assay results: ChEMBL document CHEMBL1157539, “Thousands of chemical starting points for antimalarial lead identification” (Nature, 2010)

What was measured:
Type in all cases: functional
Plasmodium falciparum [1] = experiment: GSK_TCMDC: Inhibition of Plasmodium falciparum 3D7 in whole red blood cells, using parasite LDH activity as an index of growth. Test compounds present at 2uM
Plasmodium falciparum [2] = experiment: GSK_TCMDC: Inhibition of Plasmodium falciparum Dd2 in whole red blood cells, using parasite LDH activity as an index of growth. Test compounds present at 2uM
HepG2 = experiment: GSK_TCMDC: Percent inhibition of human HepG2 cell line. Test compounds present at 10uM.

Compound | Inhibition (Plasmodium falciparum [1]) | Inhibition (Plasmodium falciparum [2]) | Inhibition (HepG2)
CNC(=O)c1ccccc1Nc1nc(Nc2cccnc2)ncc1C.Cl | 93% | 90% | 17%
Cl.Cn1c2ccccc2c2c3ccccc3c(CNC(CO)(CO)CO)cc21 | 96% | 78% | 67%
Cc1cccc2nc(-c3ccc(-c4ccc(NC(=O)C(=O)c5cccn5C)cc4)cc3)[nH]c12 | 95% | 15% | 40%
CN1C(C)(C)CC(NC(=O)c2ccc(-c3cc4cc(Cl)c(Cl)cc4[nH]3)o2)CC1(C)C | 100% | 43% | 21%
COc1ccc(S(=O)(=O)NCCCC2CCN(CCCCCNC(=O)C=Cc3ccc(Cl)c(Cl)c3)CC2)cc1 | 85% | 12% | 24%
CC(C)[C@H](NC(=O)c1ccc(O)c(-c2ccc(Cl)c(Cl)c2)c1)C(=O)NCCN1CCOCC1 | 95% | 44% | 0%
CO/C(=C/C=C/c1cc2cc(Cl)c(Cl)cc2[nH]1)C(=O)NC1CC(C)(C)N(C)C(C)(C)C1 | 99% | 85% | 58%
COc1cncc(/C=C/c2cncc(C(=O)NCCc3ccc(Cl)cc3Cl)c2)c1 | 99% | 49% | 0%
Cc1ccc2[nH]c(C)cc(=NN=Cc3cccc(F)c3)c2c1 | 99% | 99% | 6%
CN1CCC[C@@H](Oc2cc3c(cc2Br)CCN3C(=O)Nc2ccc(-c3ccncc3)c(Cl)c2)C1 | 99% | 64% | 26%
O=C(/C=C/c1ccc(Cl)c(Cl)c1)NCCCCCCN1CCCN(C(=O)Nc2ccc(Cl)c(C(F)(F)F)c2)CC1 | 100% | 24% | 25%
O=C(NC1CCN(CCCOc2ccnc3cc(Cl)ccc23)C1)c1ccc(Br)cc1 (stereo not drawn) | 86% | 87% | 21%
CCN(CC)CCCn1c(N)c(-c2nc3ccccc3[nH]2)c2nc(C#N)c(C#N)nc21 | 100% | 99% | 8%
C=CCN1C(=O)c2[nH]nc(-c3cc(C)c(C)cc3O)c2C1c1cccc(Br)c1 (stereo not drawn) | 90% | 82% | 0%
O=C(Nc1ccc(-c2cccc(-c3nc4cc(F)ccc4[nH]3)c2)cc1)c1ccncc1 | 96% | 18% | 58%
CN(CCN)Cc1ccc(-c2ccc(-c3nc4cc(F)ccc4[nH]3)s2)cc1.O=C(O)C(F)(F)F | 96% | 81% | 31%

Compound | Inhibition (Plasmodium falciparum [1]) | Inhibition (Plasmodium falciparum [2]) | Inhibition (HepG2)
Cc1cc(-c2cccc(CNCc3ccc(F)cc3)c2)ccc1S(=O)(=O)NCCN1CCCC1.O=C(O)C(F)(F)F | 100% | 64% | 49%
COc1ccc2cc(C(c3nnnn3CC3CCCO3)N3CCc4ccccc43)c(=O)[nH]c2c1 (stereo not drawn) | 94% | 3% | 0%
Cl.OC(c1cc(C(F)(F)F)nc2c(F)cccc12)C1CCCCN1 (stereo not drawn) | 98% | 74% | 0%
COc1ccc2nccc([C@@H](O)CN3CCC(NC(=O)C(c4cc5ccccc5o4)N4CCN(c5ccccc5OC)CC4)CC3)c2c1 (stereo partly drawn) | 99% | 83% | 14%
O=C(Nc1ccc2c(c1)CCCN2S(=O)(=O)c1cccs1)c1cc([N+](=O)[O-])ccc1Cl | 93% | 95% | 29%
COc1cc2nc(N3CCN(c4cc(C)ccc4C)CC3)nc(N)c2cc1OC.Cl | 98% | 12% | 66%
COc1cc(NCC(C)CNCc2cn(Cc3ccccc3)c3ccccc23)nc2ccccc12 (stereo not drawn) | 90% | 55% | 21%
CCN1CCN(C(=O)NC(C(=O)N2CCCC(COc3ccc(Cc4ccccc4)cc3)C2)c2cccs2)C(=O)C1=O (stereo not drawn) | 95% | 87% | 12%
C[C@H](N[C@H]1CCCc2c1[nH]c1ccc(Br)cc21)c1ccccc1.Cl | 96% | 95% | 58%
COc1ccc(CNCc2ccccc2)cc1-c1ccc(S(=O)(=O)NCCN2CCCC2)c(F)c1.O=C(O)C(F)(F)F | 87% | 42% | 29%
COc1cccc(-c2ccc3ccnc(N)c3c2)c1.O=C(O)C(F)(F)F | 100% | 93% | 40%
CN1CCCN(Cc2cccc(-c3ccc(CNC(=O)c4cccc(Cl)c4)c(F)c3)c2)CC1.O=C(O)C(F)(F)F | 96% | 38% | 56%
COc1ccc(-c2nc(NCc3ccccc3)c3cc(OC)c(OC)cc3n2)cc1 | 100% | 100% | 15%
Cc1cc(Nc2cccc(C(F)(F)F)c2)nc(Nc2cccc(C(F)(F)F)c2)n1 | 100% | 73% | 0%
CN(C)CCOc1ccc(-c2cc(-c3ccc(Cl)c(O)c3)c(-c3ccncc3)[nH]2)cc1.Cl | 98% | 92% | 54%
